The values below come from the supplement of paper PMC10338343.

± gives the standard deviation. In all, about 3,000 sequences were measured (“pre-steady-state target cleavage rate”: median about 0.0079, highest 2% from about 0.2 on). For the sample, the highest values were picked, then their nearest neighbours and some sequences at random. Some results are limits rather than exact numbers.

The test system of this assay is MILI (PIWIL2) piRISC loaded with piRNA #2 (26 nt). The experiment in a line: pre-steady-state target cleavage rate (min^-1); MIWI and MILI are mouse PIWI proteins and EfPiwi is from a freshwater sponge; tags in brackets are library labels; higher = faster piRNA-guided slicing of the target. As to conditions: guide: piRNA #2 5'p-UUAGGUAACCCAGUAGAUCCAGAGGA; auxiliary factor: 500 nM mouse GTSF1. Here is the method:
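Cleave-'n-Seq: a library of target RNAs (target site embedded in constant flanks, ACAGCATTCCGCGTTAGTGATATCCG... 5' flank; DNA-blocked outside the site) at 0.1 nM was incubated with 1 nM active mouse MILI or MIWI piRISC (synthetic 5'-monophosphorylated piRNA guide) with or without 500 nM mouse GTSF1 at 33 °C for 1 min to 16 h. Uncleaved targets were sequenced and normalised to non-target controls, and the pooled three trials were fitted to a burst-and-steady-state model to give the pre-steady-state cleavage rate (min^-1; k3 is constrained to at most 1e-4). Sequence is the target site only; target names encode pairing extent (gX:gY) and contiguous / 1-mismatch / 2-mismatch / bulge geometry. Fits with R² ≤ 0 are excluded.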
On to CUUAUCCUCUGGAUCUACUGGGUUACCCUAA, for which the “pre-steady-state target cleavage rate” value is 0.132 ± 0.049. With CUUAAGGAGUGGAUCUUCAGGGUUACCUAA, the “pre-steady-state target cleavage rate” value came out at 0.0231 ± 0.0065.

Turning to CUUAACCUCUGGAACUACUGGGUAACCUAA, the “pre-steady-state target cleavage rate” value amounted to 0.06 ± 0.024. For the sequence CUUAAGGAGACCUACUACUGGGUUACACUAA, the “pre-steady-state target cleavage rate” value is less than 0.0001. Regarding CUUAAGCACUGGUUCUACUGGGUUACCUAA, the “pre-steady-state target cleavage rate” value turned out to be 0.199 ± 0.043. As for CUUAUCCUCUGGAUCUACUGGAUUACCUAA, the figure is 0.0307 ± 0.0083. With CUUAUCCUCUGAGAUCUACUGGGUUACCUAA, the “pre-steady-state target cleavage rate” value came to 0.106 ± 0.02. Turning to CUUAAGCUCAGGAUCUACUGCGUUACCUAA, the “pre-steady-state target cleavage rate” value is 0.0105 ± 0.0058. Regarding CUUAACCUCUGCAUGUACUGGGUUACCUAA, the “pre-steady-state target cleavage rate” value came out at 0.117 ± 0.016. Regarding CUUAUCCUCUGGAACUACUGGGUUACGUAA, the “pre-steady-state target cleavage rate” value worked out at 0.197 ± 0.068. In the case of CUUAUCCUCUGGAUCUACUGGGGUUACCUAA, the “pre-steady-state target cleavage rate” value was found to be 0.0435 ± 0.012.

Turning to CUUAUCCUCUGGGAUCUACUGGGUUACCUAA, the “pre-steady-state target cleavage rate” value was 0.137 ± 0.023. Turning to CUUAACCUCUGGACCUACUGGGUUACCUAA, the “pre-steady-state target cleavage rate” value was found to be 0.0796 ± 0.023.

Consider CUUAUCCUCUGGAUCUACUGGGUUUCGUAA, for which the “pre-steady-state target cleavage rate” value came to 0.171 ± 0.071. Regarding CUUAAGCUCAGGAUCUACUGGGUAACCUAA, the “pre-steady-state target cleavage rate” value was 0.0259 ± 0.0088. The result for CUUAACCUCUGGACUACUGGGUUACCUAA reads 0.156 ± 0.037.

For CUUAUCCUCUGCAUCUACUGGGUUACCUAA, the “pre-steady-state target cleavage rate” value came out at 0.275 ± 0.056. With CUUAUCCUCUGGAUCAACAGGGUUACCUAA, the “pre-steady-state target cleavage rate” value amounted to 0.0724 ± 0.01. With CUUAACCUCUGGUCUACUGGGUUACCUAA, the “pre-steady-state target cleavage rate” value was found to be 0.333 ± 0.11. With CUUAACCUCUGGUAGUACUGGGUUACCUAA, the “pre-steady-state target cleavage rate” value worked out at 0.078 ± 0.025. The result for CUUAAGGUCUGGAACUUCUGGGUUACCUAA reads 0.0253 ± 0.015. The result for CUUAAGCUCUGGAUCUACUGGGCUUACCUAA reads 0.019 ± 0.0061; that for CUUAUCCUCUGGAGUCUACUGGGUUACCUAA, 0.175 ± 0.039; that for CUUAAGGAGGGGAUCUACUGGGUUACCUAA, 0.0293 ± 0.022. As to CUUAACCUCUGGAUCUACUGGGAUACCUUA, the “pre-steady-state target cleavage rate” value stood at 0.0634 ± 0.023. On to CUUAUCCUCUGGAUCUACUGGGUUUCCUUA, for which the “pre-steady-state target cleavage rate” value was 0.413 ± 0.15. On to CUUAUCCUCUGGAUCUACUGGGUUAUCCUAA, for which the “pre-steady-state target cleavage rate” value turned out to be 0.204 ± 0.046. As for CUUAUCCUCUGGAUCCUACUGGGUUACCUAA, the figure is 0.0665 ± 0.018. On to CUUAAGCUCUGGAUCUACUGGGUUUCCUAA, for which the “pre-steady-state target cleavage rate” value came to 0.107 ± 0.025. In the case of CUUAAGCUCUGGAUCAACUGGGUUUCCUAA, the “pre-steady-state target cleavage rate” value is 0.0481 ± 0.015.

With CUUAAGGUGUGGAUCUACUGGGUUACCUUA, the “pre-steady-state target cleavage rate” value worked out at 0.0353 ± 0.011.

In the case of CUUAUCCUCUGGAACUACUGGGUUACCUUA, the “pre-steady-state target cleavage rate” value was found to be 0.266 ± 0.073. Take CUUAAGCACUGCAUCUACUGGGUUACCUAA: the “pre-steady-state target cleavage rate” value is 0.0725 ± 0.015. Regarding “CUUAAGGACUGGAUCUACUGGGUUACCUAA [g2:g22:cont:t1A]”, the “pre-steady-state target cleavage rate” value amounted to 0.0428 ± 0.02.

Consider CUUAUCCUCUGGAUCUACUGGGUUACCUGA, for which the “pre-steady-state target cleavage rate” value amounted to 0.838 ± 0.37. In the case of CUUAUCCUCUGGUUCUACUGGGUUACCUUA, the “pre-steady-state target cleavage rate” value is 1.12 ± 0.39. On to CUUAACCUCUGCAUCUACUGGGUUACGUAA, for which the “pre-steady-state target cleavage rate” value is 0.155 ± 0.069. With CUUAAGCUCUGGCAUCUACUGGGUUACCUAA, the “pre-steady-state target cleavage rate” value turned out to be 0.453 ± 0.15.

On to CUUAAGGACUGGAUCUACAGGGUUACCAAA, for which the “pre-steady-state target cleavage rate” value was found to be 0.0404 ± 0.0091. Turning to CUUAAGGUCUGGAUCUACAGGGUUACCAAA, the “pre-steady-state target cleavage rate” value is 0.106 ± 0.017. The result for CUUAAGCUCUGGAUCUAGUGGGUUACCUAA reads 0.0282 ± 0.0073; that for CUUAACCUCUGGUUCAACUGGGUUACCUAA, 0.117 ± 0.035; that for CUUAAGGAGACCUACUACUGUGGUUACCUAA, less than 0.0001. The result for CUUAUCCUCUGGAUCUACUGGGUUUACCUAA reads 0.107 ± 0.023; that for CUUAACCUCUGGAUCUACUGGGUUAACCUAA, 0.115 ± 0.024. Regarding CUUAAGCUCUGGAUCUUCUGGGUUUCCUAA, the “pre-steady-state target cleavage rate” value was 0.0561 ± 0.017. As for CUUAUCCUCUGGAUGUAGUGGGUUACCUAA, the “pre-steady-state target cleavage rate” value is 0.0679 ± 0.01.

Consider CUUAAGCUCAGGAUCAACUGGGUUACCUAA, for which the “pre-steady-state target cleavage rate” value was 0.0432 ± 0.014. With CUUAUCCUCUGCAUCUACUGGGUUUCCUAA, the “pre-steady-state target cleavage rate” value came out at 0.165 ± 0.071. As for CUUAAGGAGUGGAUCUACUGGGUCUACCUAA, the figure is 0.00823 ± 0.0039; as for CUUAACAUCUGGAUCUACUGGGUUACCUAA, 0.114 ± 0.019; as for CUUAAGCUGACGAUCUACUGGGUUACCUAA, 0.0365 ± 0.015. For the sequence CUUAUCCUCUGGAUCUACUGGGUUUGCUAA, the “pre-steady-state target cleavage rate” value was found to be 0.216 ± 0.041.

On to CUUAUCCUCUGGAACUACUGGGUAACCUAA, for which the “pre-steady-state target cleavage rate” value turned out to be 0.0599 ± 0.022. For CUUAACCUCUCGAUCUACUGGGUUUCCUAA, the “pre-steady-state target cleavage rate” value stood at 0.138 ± 0.035.

CUUAAGCUCUGGAUCUACUGGGUUCCCUAA: the “pre-steady-state target cleavage rate” value came to 0.0477 ± 0.017. As for CUUAUCCUCUCGAUCUACUGGGAUACCUAA, the “pre-steady-state target cleavage rate” value worked out at 0.0565 ± 0.013. CUUAUCCUCUGGAUCUACUGGGUUCCUAA: the “pre-steady-state target cleavage rate” value came out at 0.239 ± 0.11. The result for CUUAUCCUCAGCAUCUACUGGGUUACCUAA reads 0.271 ± 0.06; that for CUUAUCCUGUGGAUCUACUGGGUUACGUAA, 0.0102 ± 0.0038; that for CUUAUCCUCUCGUUCUACUGGGUUACCUAA, 0.136 ± 0.021. As for CUUAACCUCUGGAUCUUCUGGGUAACCUAA, the figure is 0.0414 ± 0.016; as for CUUAAGGUCUGGACUCUACUGGGUUACCUAA, 0.0367 ± 0.014; as for CUUAAGCUCUGGAUCUAGUGGGUUUCCUAA, 0.0199 ± 0.0071. For the sequence CUUAAGGUCUGGAUCUACUGGGUUACCUGAA, the “pre-steady-state target cleavage rate” value was 0.0831 ± 0.035. On to CUUAUCCUCUGGUUCUUCUGGGUUACCUAA, for which the “pre-steady-state target cleavage rate” value came out at 0.338 ± 0.088. As for CUUAUCCUCUGCGAUCUACUGGGUUACCUAA, the figure is 0.0876 ± 0.015. CUUAUCCUCUGGAUGUACUGGGUUACGUAA: the “pre-steady-state target cleavage rate” value is 0.0286 ± 0.0078. The result for CUUAAGGACUGGAUCUAUUGGGUUACCUAA reads 0.0187 ± 0.0078.

In the case of CUUAAGGAGAGGAUCUACAGGGUUACCUUA, the “pre-steady-state target cleavage rate” value was determined as 0.0102 ± 0.0051. Regarding CUUAACCUCAGCAUCUACUGGGUUACCUAA, the “pre-steady-state target cleavage rate” value stood at 0.111 ± 0.027.

For CUUAGCCUCUGGAUCUACUGGGUUACCUAA, the “pre-steady-state target cleavage rate” value is 0.218 ± 0.05. The result for CUUAAGGAGUGGAUCUACUGGGUUACCGUAA reads 0.0155 ± 0.0079; that for CUUAUCCUCUGGAACUACUGGGUUACCAAA, 0.13 ± 0.044; that for CUUAUCCUCUGGUUCUACUGGGUAACCUAA, 0.268 ± 0.097. The result for CUUAUCCUCUGGUUCUACUGCGUUACCUAA reads 0.0261 ± 0.0078; that for CUUAAGCUCUGGCUCUACUGGGUUACCUAA, 0.163 ± 0.034; that for CUUAACCUCUUGGAUCUACUGGGUUACCUAA, 0.245 ± 0.072.

In the case of CUUAAGGUCUGCAUCUACUGGGUUACCAAA, the “pre-steady-state target cleavage rate” value was 0.0157 ± 0.0062. Turning to CUUACCCUCUGGAUCUACUGGGUUACCUAA, the “pre-steady-state target cleavage rate” value was determined as 0.11 ± 0.016. As for CUUAACCUCUGGAUCUUCUGGGUUACCUAA, the figure is 0.0795 ± 0.017; as for CUUAUCCUCUGGAUCAACUGGGUUACCUAA, 0.0659 ± 0.012. On to CUUAACCUCUGCAUCUACAGGGUUACCUAA, for which the “pre-steady-state target cleavage rate” value stood at 0.0773 ± 0.014. Take “CUUAAGGAGUGGAUCUACUGGGUUACCUAG [g2:g21:cont:t1G]”: the “pre-steady-state target cleavage rate” value was 0.0456 ± 0.013. Take CUUAUGCUCUGGAUCUACUGGGUAACCUAA: the “pre-steady-state target cleavage rate” value is 0.0539 ± 0.012.

Take CUUAUCCUCUGGAACUACUGGGUUUCCUAA: the “pre-steady-state target cleavage rate” value was determined as 1.1 ± 0.56. Turning to CUUAUCCUCUGGUCUACUGGGUUACCUAA, the “pre-steady-state target cleavage rate” value stood at 0.983 ± 0.34.

Turning to CUUAUCCUCUGCAUCUACUGGGUUACGUAA, the “pre-steady-state target cleavage rate” value stood at 0.483 ± 0.2.

For the sequence CUUAUCCCUCUGGAUCUACUGGGUUACCUAA, the “pre-steady-state target cleavage rate” value came out at 0.0911 ± 0.022. CUUAAGGUCAGGAUCUACUGGGUUACCUUA: the “pre-steady-state target cleavage rate” value is 0.0166 ± 0.0094. For CUUAUCCUCUGAUCUACUGGGUUACCUAA, the “pre-steady-state target cleavage rate” value is 0.123 ± 0.029.
